From PubChem BioAssay (NCATS)
Results filed as inconclusive are left out. Where a call stands in place of a potency, no number is given. Active and inactive are the calls of the source. Calls come from the whole dose curve; as a rule, active = well fitted curve in the direction sought with a large enough effect; inconclusive = small, poorly fitted or top-dose-only effect, or another doubt; inactive = no such curve, though single readings can be large; an effect the other way counts as inactive or inconclusive.

Key:
[1] = qHTS for Inhibitors of Plasmodium falciparum (DD2) proliferation (AID 504314);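 note: parasite DNA measured by SYBR Green fluorescence after red cell lysis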; conditions: P. falciparum Dd2 in erythrocytes, SYBR Green growth, 72 h; series mostly up to 1.12 µM
Summary of the method: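 Fluorescence read-out (ex 485/em 535 nm) of SYBR Green-stained parasite DNA quantifies intraerythrocytic growth. Cultures at 0.3% parasitemia and 2.5% hematocrit were treated for 72 h; data normalized to DMSO and 0.29 uM artemisinin wells.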

[2] = qHTS for Inhibitors of Plasmodium falciparum (GB4) proliferation (AID 504315); note: nearly all actives have a fitted effect of over 50% in size; conditions: P. falciparum GB4 in erythrocytes, SYBR Green DNA, 72 h; series mostly up to 6.7 µM
Summary of the method: (§1)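 Erythrocytes infected with P. falciparum line (0.3% parasitemia, 2.5% hematocrit final) incubated with compounds 72 h at 37 °C, 5% CO2; SYBR Green lysis buffer added, fluorescence read next day. Normalized to 0.29 uM artemisinin and DMSO.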

[3] = qHTS for Inhibitors of Plasmodium falciparum (CP250) proliferation (AID 504320); conditions: P. falciparum CP250 in erythrocytes, SYBR Green DNA, 72 h; series mostly up to 6.7 µM
Summary of the method: as §1

[4] = qHTS for Inhibitors of Plasmodium falciparum (7G8) proliferation (AID 504316); note: nearly all actives have a fitted effect of over 65% in size; note: potency is the fitted concentration of half-maximal effect; conditions: P. falciparum 7G8 in erythrocytes, SYBR Green DNA, 72 h; series mostly up to 6.7 µM
Summary of the method: as §1

[5] = qHTS for Inhibitors of Plasmodium falciparum (HB3) proliferation (AID 504318); note: nearly all actives have a fitted effect of over 60% in size; note: potency is the fitted concentration of half-maximal effect; conditions: P. falciparum HB3 in erythrocytes, SYBR Green DNA, 72 h; series mostly up to 7.21 µM
Summary of the method: as §1

Row | SMILES | Potency [1] | Potency [2] | Potency [3] | Potency [4] | Potency [5]
1 | COC(=O)C1=C(C(=O)OC)[C@@H]2N(Cc3ccccc3)c3ccccc3[C@@]23C[C@@H](C(=O)OC)N(C(=O)COCc2ccccc2)C3=N1 | inactive | inactive | inactive | – | –
2 | CC1(OC(=O)CCc2ccccc2)C(=O)C=C2C=C(c3ccc(C#N)cc3)N(c3ccccc3)C=C2C1=O (centres undefined) | inactive | – | inactive | inactive | –
3 | CCCCc1nc2c(c3c1C[C@H](C)OC3)CN(S(=O)(=O)c1c(C)noc1C)CC2 | inactive | – | inactive | – | inactive
4 | CCCCn1c(C)cc2c(c1=O)[C@H]1O[C@](c3ccsc3)(Cc3ccccc31)O2 | inactive | – | inactive | 1.69 µM (active) | –
5 | COC(=O)C1=C(C(=O)OC)[C@@H]2Nc3ccccc3[C@@]23C[C@@H](C(=O)OC)N=C3N1 | inactive | – | inactive | inactive | inactive
6 | CCCCC1=CC2=CC(=O)C(C)(OC(=O)CC)C(=O)C2=CN1CCOC (centres undefined) | inactive | – | inactive | inactive | inactive
7 | C#CCCOC(=O)N1C2=NC(C(=O)OC)=C(C(=O)OC)[C@@H]3N(CC#CC)c4ccccc4[C@]23C[C@H]1C(=O)OC | inactive | – | inactive | – | inactive
8 | CCCCC1=CC2=CC(=O)C(C)(OC(=O)CC)C(=O)C2=CN1CCc1ccccn1 (centres undefined) | inactive | – | inactive | inactive | inactive
9 | COC(=O)C(C(=O)OC)C1c2ccccc2C=C(C)N1C(=O)OC (centres undefined) | inactive | – | inactive | inactive | inactive
10 | COc1ccc2c(c1)O[C@@H](c1cccc(C(F)(F)F)c1)[C@H](OC(=O)N[C@H]1CCCc3ccccc31)C2=O | inactive | inactive | inactive | – | –
11 | CC1(OC(=O)C2CCCC2)C(=O)C=C2C=C(c3ccsc3)N(c3ccccc3)C=C2C1=O (centres undefined) | inactive | – | inactive | inactive | inactive
12 | COCCN1C=C2C(=O)C(C)(OC(=O)CCc3ccccc3)C(=O)C=C2C=C1c1ccc(C#N)cc1 (centres undefined) | inactive | – | inactive | inactive | inactive
13 | COc1ccc(-c2nc3c(c4c2C[C@H](c2ccccc2)OC4)CN(S(=O)(=O)c2c(C)noc2C)CC3)c(C)c1 | inactive | – | – | 1.69 µM (active) | 2.13 µM (active)
14 | COC(=O)c1ccccc1S(=O)(=O)N1CCc2nc(-c3ccccc3)c3c(c2C1)CO[C@@H](C)C3 | inactive | – | inactive | inactive | –
15 | CCOC(=O)CN1C(=O)N[C@@H](CCc2ccccc2)[C@H](C(C)=O)[C@H]1C | inactive | – | inactive | – | inactive
16 | CCOC(=O)CCCNC(=O)N1CCc2nc(-c3ccc(OC)cc3C)c3c(c2C1)CO[C@@H](c1ccccc1)C3 | inactive | – | inactive | 1.69 µM (active) | –
17 | C=CCN1c2ccccc2[C@]23C[C@@H](C(=O)OC)N(S(=O)(=O)c4ccc5c(c4)OCCN5C)C2=NC(C(=O)OC)=C(C(=O)OC)[C@H]13 | inactive | – | – | 1.69 µM (active) | –
18 | COC(=O)[C@@H](NC(=O)N1CCc2nc(COc3ccccc3)c3c(c2C1)CO[C@@H](C)C3)C(C)C | inactive | – | inactive | 1.69 µM (active) | –

Row | SMILES | Potency [1] | Potency [2] | Potency [3] | Potency [4] | Potency [5]
19 | COC(=O)N1C(C)=Cc2ccccc2C1C/C(C)=C/C(C)=O (centres undefined) | inactive | – | inactive | inactive | –
20 | CCCCS(=O)(=O)N1CCc2nc(COc3ccccc3)c3c(c2C1)CO[C@@H](C)C3 | inactive | – | inactive | inactive | –
21 | COC(=O)C1=C(C)N(Cc2ccco2)C(=O)N[C@@H]1c1ccc(Br)cc1 | inactive | – | inactive | inactive | inactive
22 | CCC(=O)N1C2=C(c3ccccc3[C@@H]1CC(=O)Nc1ccc3ccccc3c1)[C@@H]1C(=O)N(c3ccccc3)C(=O)[C@@H]1[C@H](C)C2 | inactive | – | inactive | 1.9 µM (active) | –
23 | C=CCN1C=C2C(=O)C(C)(OC(=O)CC)C(=O)C=C2C=C1CCCC (centres undefined) | inactive | – | inactive | inactive | inactive
24 | C=CCN1c2ccccc2[C@]23C[C@@H](C(=O)OC)N(S(=O)(=O)c4ccc(Br)cc4)C2=NC(C(=O)OC)=C(C(=O)OC)[C@H]13 | inactive | – | – | inactive | –
25 | COC(=O)C1=C(C(=O)OC)[C@@H]2N(Cc3ccccc3)c3ccccc3[C@@]23C[C@@H](C(=O)OC)N(S(=O)(=O)c2ccc([N+](=O)[O-])cc2)C3=N1 | inactive | – | – | – | 1.9 µM (active)
26 | COC(=O)[C@@H]1[C@@H](C)N(Cc2ccccc2)C(=O)N[C@H]1c1cccc(C(F)(F)F)c1 | inactive | – | inactive | inactive | inactive
27 | COC(=O)CCC(=O)OC1(C)C(=O)C=C2C=C(C3CC3)N(CCc3ccccn3)C=C2C1=O (centres undefined) | inactive | – | – | – | inactive
28 | CCOC(=O)CCCNC(=O)N1CCc2nc(COc3ccccc3)c3c(c2C1)CO[C@@H](C)C3 | inactive | – | inactive | 1.51 µM (active) | –
29 | CCOC(=O)NN=C1C[C@@H](O)[C@@H](O)[C@@H]2[C@H]3C(=O)N(CC)C(=O)[C@@H]3CC[C@@H]12 | inactive | – | inactive | inactive | inactive
30 | COC(=O)C1=C(C(=O)OC)[C@@H]2Nc3ccccc3[C@@]23C[C@@H](C(=O)OC)N(S(=O)(=O)c2c(C)noc2C)C3=N1 | inactive | – | inactive | inactive | inactive
31 | CCCCc1nc2c(c3c1C[C@H](C)OC3)CN(C(=O)Nc1cccc(C#N)c1)CC2 | inactive | – | – | inactive | inactive
32 | COC(=O)C1=C(C(=O)OC)[C@@H]2N(C)c3ccc(OC)cc3[C@@]23C[C@@H](C(=O)OC)N(S(=O)(=O)c2ccc(Br)cc2)C3=N1 | inactive | – | – | 1.51 µM (active) | –
33 | CCCCC1=CC2=CC(=O)C(C)(OC(=O)CC)C(=O)C2=CN1CCCCO (centres undefined) | inactive | – | inactive | inactive | –
34 | CCOC(=O)CN1C(=O)N[C@@H](c2cccc(C(F)(F)F)c2)[C@@H](C(=O)OC)[C@H]1C | inactive | – | inactive | inactive | –
35 | Cc1ccc(S(=O)(=O)N2CCc3nc(-c4ccccc4)c4c(c3C2)CO[C@@H](C)C4)cc1 | inactive | – | – | inactive | inactive
36 | COC(=O)N1C(/C=C/C=C/c2ccc(OC)cc2)=Cc2ccccc2C1CC(C)=O (centres undefined) | inactive | – | inactive | 1.51 µM (active) | –
